According to PubChem BioAssay:
Activity calls are given as the source filed them.

Columns and labels:
[1] = target: Albumin (Bos taurus) (UniProt P02769); assay: compounds binding labelled BSA control protein – biochemical, small-molecule microarray, Alexa647 label, 635/667 nm fluorescence, artefact control for SMM control protein annotation, profiling panel (AID 1118); details: BSA-A647 binding, fluorescence 635 nm, higher = more signal;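 further: score merges 667 nm emission intensity and signal-to-noise per printed compound spot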
Sequence of Albumin (Bos taurus) (P02769 whole entry, looked up): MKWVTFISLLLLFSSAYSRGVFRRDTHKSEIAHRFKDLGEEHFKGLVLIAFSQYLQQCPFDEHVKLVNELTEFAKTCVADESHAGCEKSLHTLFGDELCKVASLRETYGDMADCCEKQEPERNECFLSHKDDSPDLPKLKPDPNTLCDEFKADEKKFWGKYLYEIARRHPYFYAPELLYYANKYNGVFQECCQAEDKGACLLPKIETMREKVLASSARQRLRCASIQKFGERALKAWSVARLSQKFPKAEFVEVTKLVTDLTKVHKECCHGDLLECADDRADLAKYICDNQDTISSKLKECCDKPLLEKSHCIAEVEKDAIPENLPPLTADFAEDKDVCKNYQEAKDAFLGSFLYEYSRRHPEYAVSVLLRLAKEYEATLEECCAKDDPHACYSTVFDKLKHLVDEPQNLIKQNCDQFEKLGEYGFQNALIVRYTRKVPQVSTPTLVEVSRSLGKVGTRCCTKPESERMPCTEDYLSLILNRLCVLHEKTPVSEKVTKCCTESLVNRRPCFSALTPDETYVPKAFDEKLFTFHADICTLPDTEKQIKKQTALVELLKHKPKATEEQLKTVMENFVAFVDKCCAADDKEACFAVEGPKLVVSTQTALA

[2] = probe aXIP binding to arrayed compounds – biochemical, NeuroSMM set, 635/667 nm fluorescence, primary screen (AID 1119); details: small-molecule microarray, higher = more signal, called active from +8 up or from −8 down;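 further: probe is the protein aXip251-270 applied at 1 µg/mL to compound-printed slides; binding of probe to printed compounds measured as 667 nm fluorescence plus signal to noise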
[3] = probe aNOTCH3 binding on compound microarray – biochemical, small-molecule microarray, 635/667 nm fluorescence, primary screen (AID 1120); details: higher = more signal;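 further: probe is a biotin-tagged antibody raised against NOTCH3 rather than NOTCH3 protein; score merges spot fluorescence near 667 nm with spot signal to noise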
[4] = probe aNOTCH2 binding on compound microarray – biochemical, small-molecule microarray, 635/667 nm fluorescence, primary screen (AID 1121); details: higher = more signal;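 further: score merges feature fluorescence read at 667 nm with its signal to noise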
[5] = target: Carbonic anhydrase 2 (Homo sapiens) (UniProt P00918); assay: compounds binding carbonic anhydrase 2 – biochemical, small-molecule microarray, Alexa647-labelled CAII, profiling panel (AID 1122); details: CAII-A647 binding fluorescence, higher = more signal
[6] = COS7 lysate on small-molecule microarray, probe aHis, 635 nm (AID 1123); details: COS7 cell lysate, fluorescence, higher = more signal;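 further: z-score combines 667nm fluorescence intensity with signal-to-noise per printed compound spot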
[7] = probe aLAP1 signal on lysate-treated microarray – cell lysate, small-molecule microarray, COS7 lysate, primary screen (AID 1124); details: probe aLAP1, fluorescence, higher = more signal;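 further: lysate comes from COS7 cells expressing LAP1 and is applied at 0.3 µg/mL; score merges spot fluorescence near 667 nm with signal-to-noise over triplicate slides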
[8] = test system: Sam68 (KHDRBS1); assay: compounds binding KHDRBS1 protein – biochemical, small-molecule microarray, 635 nm fluorescence, primary screen (AID 1125); details: higher = more signal;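 further: score merges 667 nm channel intensity with signal to noise over triplicate slides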
[9] = test system: Chordin-like protein 2 (CHRDL2); assay: compounds binding chordin-like 2 – biochemical, small-molecule microarray, 635 nm fluorescence, primary screen (AID 1126); details: fluorescence 635 nm, higher = more signal;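 further: printed compound slides probed with Chrdl2 protein at 4 µg/mL for 1 h at 4 C; score merges 667 nm emission intensity with signal to noise over three replicate slides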
[10] = target: Concanavalin-A (Canavalia ensiformis) (UniProt P02866); assay: compounds binding concanavalin A lectin – biochemical, small-molecule microarray, Alexa647 label, 635 nm, artefact control for SMM control protein annotation, primary screen (AID 1127); details: ConA-A647 binding fluorescence, higher = more signal;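 further: z combines 667 nm emission intensity with signal-to-noise across three replicate slides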
Sequence of Concanavalin-A (Canavalia ensiformis) (P02866 whole entry, looked up): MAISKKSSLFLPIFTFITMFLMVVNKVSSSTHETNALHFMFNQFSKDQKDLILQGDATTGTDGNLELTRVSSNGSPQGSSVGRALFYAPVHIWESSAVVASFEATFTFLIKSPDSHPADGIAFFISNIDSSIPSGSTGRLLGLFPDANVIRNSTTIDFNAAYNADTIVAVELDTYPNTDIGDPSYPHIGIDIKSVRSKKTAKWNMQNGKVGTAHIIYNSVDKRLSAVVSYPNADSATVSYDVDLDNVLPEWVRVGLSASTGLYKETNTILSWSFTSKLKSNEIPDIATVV

| SMILES | composite z-score [1] | composite Z-score [2] | composite z-score [3] | composite z-score [4] | composite z-score [5] | composite z-score [6] | composite z-score [7] | composite z-score [8] | composite z-score [9] | composite z-score [10] |
| --- | --- | --- | --- | --- | --- | --- | --- | --- | --- | --- |
| O=C1O[C@H](c2ccccc2)[C@H](c2ccccc2)N2[C@H]1[C@@H](C(=O)N1CCN(c3ncccn3)CC1)[C@]1(C(=O)Nc3ccc(C#CC4=CCCCC4)cc31)[C@H]2c1ccc(O)cc1 | 0.444 | -0.239 (inactive) | 0.0533 | -0.0282 | 0.413 | 1.81 | 0.853 | 1.3 | -0.0356 | 0.893 |
| COC(=O)c1c(CC[C@@H](CO)NC(=O)N[C@H](Cn2cc(Cc3ccccc3)nn2)C(C)C)oc(C(C)=O)c1C(=O)OC | 0.0007 | 0.255 (inactive) | -0.0159 | -0.202 | 0.43 | 0.889 | 0.0096 | 0.709 | 0.0618 | 0.321 |
| COCCOC(=O)N1C(=O)[C@@]2(c3cc(C#CCCO)ccc31)[C@H](c1ccc(OCCO)cc1)N1[C@H](c3ccccc3)[C@H](c3ccccc3)OC(=O)[C@H]1[C@@H]2C(=O)N1CCN(c2ncccn2)CC1 | 0.679 | -0.114 (inactive) | 0.162 | -0.161 | 0.31 | 2.03 | 0.602 | 1.29 | 0.718 | 1.15 |
| CN1C(=O)C2C=CC(C(O)c3cc(C(F)(F)F)cc(C(F)(F)F)c3)N(N3CCCCC3)C2C1=O (stereo not given) | 0.712 | 2.11 (inactive) | 0.0488 | -0.0467 | 0.551 | 1.79 | -0.33 | 1.08 | -0.672 | 0.768 |
| COCCOC(=O)N1C(=O)[C@@]2(c3cc(C#CC4=CCCCC4)ccc31)[C@H](c1ccc(O)cc1)N1[C@H](c3ccccc3)[C@H](c3ccccc3)OC(=O)[C@H]1[C@@H]2C(N)=O | -0.353 | 0.544 (inactive) | 0.092 | -0.253 | 0.331 | 1.16 | 0.45 | 1.01 | 0.71 | 1.06 |
| O=C1c2ccccc2[C@@]2(Cc3ccccc3N(CCN3CCOCC3)C2=O)[C@H](c2ccc(CO)cc2)N1Cc1ccccc1 | -0.425 | -0.117 (inactive) | -0.165 | -0.115 | 0.739 | 0.733 | 0.235 | -0.419 | -0.717 | 0.203 |
| COc1cc2c(cc1OC)CN(C(=O)[C@@H]1[C@H]3C(=O)O[C@H](c4ccccc4)[C@H](c4ccccc4)N3[C@H](c3ccc(O)cc3)[C@@]13C(=O)Nc1ccc(C#CC4(O)CCCCCC4)cc13)CC2 | -0.0111 | 0.841 (inactive) | -0.191 | 0.0834 | 0.551 | 2.01 | 0.548 | 1.29 | 1.03 | 1.16 |
| O=C1C2C=CC(C(O)C3CCCCC3)N(Nc3ccc([N+](=O)[O-])cc3)C2C(=O)N1c1ccccc1 (stereo not given) | 0.674 | -0.0746 (inactive) | -0.366 | -0.197 | 0.57 | 2.53 | 0.499 | 1.29 | -1.2 | 0.909 |
| O=C1O[C@H](c2ccccc2)[C@H](c2ccccc2)N2[C@H]1[C@@H](C(=O)NC[C@H](O)c1ccccc1)[C@]1(C(=O)Nc3ccccc31)[C@H]2c1ccc(OCCO)cc1 | 0.466 | -0.249 (inactive) | -0.0647 | -0.082 | 0.59 | 1.67 | 0.218 | 1.31 | 0.25 | 1.14 |
| C=CCN1C(=O)[C@]2(O[C@H](CCO)[C@@H]([Si](C)(C)c3ccc(OC)cc3)[C@@H]2C)c2cc(N3CCCCC3=O)ccc21 | 0.694 | 0.801 (inactive) | 0.135 | -0.106 | 0.163 | 1.86 | 0.279 | 1.28 | 0.122 | 0.877 |
| COC(=O)[C@@]1(Cc2ccccc2)[C@H]2c3cc(C(=O)N(C)C)n(CCSCCO)c3C[C@H]2CN1C(=O)c1ccccc1 | 0.569 | 0.376 (inactive) | 0.0893 | 0.0577 | 0.801 | 2.26 | -0.154 | 0.555 | -0.25 | 0.523 |
| CCOC(=O)C1=CCC(c2ccc(C)cc2)N(S(=O)(=O)c2ccc(C)cc2)C1 (stereo not given) | 0.0328 | 0.798 (inactive) | 0.037 | -0.146 | 0.251 | 1.43 | -0.347 | 0.747 | 0.137 | 0.995 |
| C=CCNC(=O)[C@@H]1[C@H]2C(=O)O[C@H](c3ccccc3)[C@H](c3ccccc3)N2[C@H](c2ccc(OCCO)cc2)[C@@]12C(=O)Nc1ccc(C#Cc3ccc(OC)cc3)cc12 | 0.77 | 0.883 (inactive) | 0.102 | -0.0464 | 0.331 | 1.14 | 0.606 | 1.3 | 0.605 | 1.13 |
| COCC(=C=CC[C@H](O)c1ccccc1OCCO)C[C@H](O)c1cc(Cl)cc(Cl)c1O | 0.384 | 2.26 (inactive) | -0.0077 | -0.115 | 0.351 | 0.834 | 0.478 | 1.24 | -0.383 | 0.689 |
| O=C1OCC=C[C@H]2OC34C=CCN(c5ccc6ccccc6c5)C(=O)[C@H]3N(CCCCCCO)C(=O)[C@@H]4[C@@H]12 (stereo not given in full) | 0.39 | 0.164 (inactive) | -0.241 | -0.0472 | 0.837 | 0.818 | 0.941 | -1.42 | -0.677 | -0.486 |
